Assay outcomes as filed in PubChem BioAssay.
PI5P4K alpha inh: inhibitors of human PI5P4K alpha | max response, % | hit rate 1.2% among 330,000 | PI5P4Kalpha enzyme, ADP-Glo luminescence, 60 min; stronger effect = lower value; active = max response of -50% or lower; inconclusive = between -30% and -50%; inactive = -30% or higher; note: value at the top dose of about 77 µM; % is set by controls: 0 for no effect and ±100 for the full control effect
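Reactions run in 0.038 M HEPES pH 7.4, 0.28 mM EGTA, 0.1% CHAPS and 5% DMSO, with PI5P4Kalpha, substrate, compound and 5 microM ATP final, one hour at room temperature. Readout is ADP-Glo luminescence.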
PLK1 PBD inh: PLK1 (human) polo-box domain binding inhibition | P53350 | Plk1 PBD binding of FITC phosphopeptide, fluorescence polarization | Potency, µM, inactives show max response, negative = inhibition, usual class: inhibitors | hit rate 2.8% among 360,000 | AID 720504; note: potency is the fitted concentration of half-maximal effect; series mostly up to about 57 µM; % is set by controls: 0 for no effect and ±100 for the full control effect; nearly all actives have a fitted effect of over 65% in size
G9a inh: inhibitors of human histone lysine methyltransferase G9a; G9a H3K9 monomethylation, AlphaScreen, 2 h; Potency, µM (top dose mostly 102 µM), for the others: at the highest dose activity, negative = inhibition, most hits filed as inhibitors; hit rate 8.8% among 350,000; Q96KQ7; note: potency is the fitted concentration of half-maximal effect; % is set by controls: 0 for no effect and ±100 for the full control effect; nearly all actives have a fitted effect of over 75% in size
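G9a (20 nM) preincubated 15 min RT with compounds, then 500 nM biotinylated H3K9 peptide and 20 uM SAM added; 2 h RT reaction. Monomethyl-H3K9 product detected by AlphaScreen with anti-H3K9me1 antibody, streptavidin donor and anti-rabbit IgG acceptor beads.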
BAZ2B inh: BAZ2B (human) inhibition; Q9UIF8; Potency, µM (titrated, usually from 114 µM), for the others: at the highest dose activity change, negative = inhibition, hits mostly inhibitors; hit rate 4.4% among 360,000; AlphaScreen BAZ2B-H3K14Ac peptide displacement; AID 504333; note: potency is the fitted concentration of half-maximal effect; % is set by controls: 0 for no effect and ±100 for the full control effect; nearly all actives have a fitted effect of over 60% in size
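Complex of BAZ2B and biotin-H3K14Ac (50 nM apiece) forms over 30 min at RT, then faces library compounds up to 110 uM for another 30 min; AlphaScreen beads added, 20 min dark incubation, luminescence read.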
HP1b binding inh: blocks HP1-beta chromodomain binding to methylated histone tails | P83916 | AlphaScreen HP1-beta / biotin-H3K9me3 peptide binding | Potency, µM (doses to about 114 µM), for inactives: top-dose activity change, negative = inhibition, usual class: inhibitors | hit rate 0.56% among 390,000 | AID 540317; note: potency is the fitted concentration of half-maximal effect; nearly all actives have a fitted effect of over 70% in size
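Compound inhibition of the preformed complex between 50 nM HP1-beta and 50 nM biotinylated H3K9me3 peptide was read by AlphaScreen. Buffer was PBS pH 7.4 with 0.01% Tween-20. Incubations ran 30 min at room temperature, with 10 ug/mL donor/acceptor beads.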
JMJD2A Tudor inh: JMJD2A Tudor domain (human) inhibition; AlphaScreen JMJD2A-Tudor / H3K4me3 peptide binding; O75164; Potency, µM (top dose mostly 114 µM), inactives show top-dose activity change, negative = inhibition, usual class: inhibitors; AID 504339; hit rate 4.4% among 390,000; note: potency is the fitted concentration of half-maximal effect; % is set by controls: 0 for no effect and ±100 for the full control effect; nearly all actives have a fitted effect of over 50% in size
Target sequence (O75164 whole entry, looked up, the tested form may be a part): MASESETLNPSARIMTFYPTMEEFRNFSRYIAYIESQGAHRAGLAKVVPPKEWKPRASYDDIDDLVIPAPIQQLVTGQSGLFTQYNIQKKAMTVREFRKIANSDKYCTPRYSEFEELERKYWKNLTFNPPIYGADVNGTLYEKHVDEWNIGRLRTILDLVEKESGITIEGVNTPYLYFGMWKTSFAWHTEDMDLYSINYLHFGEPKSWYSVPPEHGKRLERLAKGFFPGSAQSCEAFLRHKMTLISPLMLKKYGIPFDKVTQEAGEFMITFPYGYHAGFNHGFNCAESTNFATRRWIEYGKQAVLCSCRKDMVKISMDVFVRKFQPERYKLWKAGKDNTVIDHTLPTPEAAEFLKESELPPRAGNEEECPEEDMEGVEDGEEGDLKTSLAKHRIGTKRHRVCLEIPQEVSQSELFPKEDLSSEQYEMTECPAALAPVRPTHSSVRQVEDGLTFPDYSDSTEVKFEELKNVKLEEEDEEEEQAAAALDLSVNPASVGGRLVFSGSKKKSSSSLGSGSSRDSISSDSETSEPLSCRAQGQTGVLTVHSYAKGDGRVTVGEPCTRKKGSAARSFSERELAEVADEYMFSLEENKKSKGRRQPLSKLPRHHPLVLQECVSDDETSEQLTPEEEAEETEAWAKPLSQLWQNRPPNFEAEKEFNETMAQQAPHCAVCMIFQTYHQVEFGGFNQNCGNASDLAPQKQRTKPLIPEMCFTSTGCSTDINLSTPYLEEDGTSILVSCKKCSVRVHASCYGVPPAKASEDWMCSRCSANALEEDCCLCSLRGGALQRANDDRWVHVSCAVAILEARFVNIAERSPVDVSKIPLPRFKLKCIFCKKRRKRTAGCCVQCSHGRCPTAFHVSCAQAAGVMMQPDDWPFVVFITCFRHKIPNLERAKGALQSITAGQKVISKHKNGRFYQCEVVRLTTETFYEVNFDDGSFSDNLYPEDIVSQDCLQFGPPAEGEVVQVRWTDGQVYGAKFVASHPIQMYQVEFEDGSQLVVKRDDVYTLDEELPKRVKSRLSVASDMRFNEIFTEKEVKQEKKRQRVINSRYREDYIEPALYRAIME
* hit, by the source's call; ? = inconclusive; . = no result given; ! = a repeat was not active; [ ] = another dose, or the depositor's remark. Shown are actives, neighbours in structure and some others; about 12% of the full set was active somewhere. Unless noted, calls come from the whole dose curve; as a rule, active = well fitted curve in the direction sought with a large enough effect; inconclusive = small, poorly fitted or top-dose-only effect, or another doubt; inactive = no such curve, though single readings can be large; an effect the other way counts as inactive or inconclusive.

SMILES | PI5P4K alpha inh | PLK1 PBD inh | G9a inh | BAZ2B inh | HP1b binding inh | JMJD2A Tudor inh
COc1ccc(-c2nc(SCCOc3cc(C)ccc3C(C)C)n3[nH]c(=O)cc3n2)cc1 | . | . | 25%[59 µM] | -3% | 22% | -29%
CN(C)c1ccc(N=Nc2ccccc2C(=O)OCC(=O)Nc2ccccc2C(F)(F)F)cc1 | 17 | -15% | 10µM* | 10µM* | ? | 7.1µM*
CCC1C(c2ccccc2)=CCC(C(=O)O)C1C (stereo not drawn) | 2 | -25% | . | . | 37% | -6%
O=C(Cn1ccc2cc(S(=O)(=O)N3CCCCCC3)ccc21)NCc1cccc(Cl)c1 | . | . | -28%[59 µM] | 0% | 27% | -24%
Cc1cccc(CCNC(=O)COc2cc(=O)n(C)c3ccccc23)c1 | 7 | 8% | 8% | 1% | 23% | 11%
COc1cccc(-c2nc3c(c(SCC(=O)Nc4cc(C)ccc4C)n2)Cc2c(CO)cnc(C)c2O3)c1 | . | . | -26%[59 µM] | -32% | 13% | -5%
Cc1ccc(S(=O)(=O)NCN2C(=O)c3ccccc3C2=O)cc1 | 0 | 7% | . | . | . | .
CCOc1ccccc1NC(=O)C(C)Sc1nc(-c2ccccc2)c(C#N)c(=O)[nH]1 (stereo not drawn) | . | . | -23%[59 µM] | -24% | 12% | -27%
CC(C)c1nc2ccc(C(=O)NCCCN3CCN(c4ccccc4F)CC3)cc2o1 | . | . | 1%[59 µM] | -18% | 27%[57 µM] | -12%
CCC1(c2ccc(Cl)cc2)NC(=S)N(c2ccc(C)c(C)c2)N1 (stereo not drawn) | -6 | -27% | 18µM* | -26% | 15% | -26%
CC1(C)O[C@@H]2[C@H](O1)[C@@H](COS(=O)(=O)O)O[C@H]2n1cnc2c(N)ncnc21 | . | . | -11%[2.33 µM] | -10% | . | .
N#Cc1c(NCCCO)nc(NCc2ccccc2)c2c1CCN(Cc1ccccc1)C2 | -9 | -10% | 40µM* | 32µM* | ? | 56µM*
NS(=O)(=O)c1ccc(CNC(=O)/C=C/c2ccccc2[N+](=O)[O-])cc1 | -14 | -19% | ? | 1% | 16% | -14%
CCOC(=O)C1=C(C)NC(=O)C1CC(=O)Nc1ccccc1 (stereo not drawn) | . | . | 3.5µM* | -10% | . | .
COC(=O)c1ccc(OC(=O)CCS(=O)(=O)c2ccc(C)cc2)cc1 | 4 | -19% | 35µM* | 0% | 27% | -6%
NC(CS(=O)O)C(=O)O (stereo not drawn) | 12 | 3% | . | . | 23% | 35µM*
CC(/C=C/C(=O)NO)=C\[C@@H](C)C(=O)c1ccc(N(C)C)cc1 | . | . | 16µM*! | . | . | .
Cc1ccc(C)c(SCC(=O)Nc2oc(C)c3c(C)n[nH]c(=O)c23)c1 | -6 | -21% | 40µM* | -9% | 14% | -16%
O=C(O)c1ccccc1NCCO | -8 | -5% | 50µM* | . | 15% | -16%
COC(=O)c1ccc2c(c1)N(Cc1ccc(F)cc1)C(=O)c1ccccc1S2 | . | . | 3%[59 µM] | 3% | 63% | 2%
CCc1nnc2c(Nc3cccc(F)c3)nc3ccc(C(=O)c4ccccc4)cc3n12 | . | . | 5%[59 µM] | -3% | 8% | -19%
CSc1ccc(CN2CCN(S(=O)(=O)Cc3ccccc3)CC2)cc1 | -10 | 2% | 89µM* | -13% | ? | 5µM*
COCCNC(=O)c1cc(S(=O)(=O)N(C)c2ccccc2OC)ccc1C | 1 | -15% | 28µM* | -14% | 50% | -4%
N#C/C(=C\c1coc2ccc(O)cc2c1=O)C(=O)Nc1nc2ccccc2s1 | -101* | ? | ? | ? | ? | 63µM*
N=c1c2c(-c3ccccc3)c(-c3ccccc3)n(Cc3ccco3)c2ncn1CCCn1ccnc1 | -7 | 8% | ? | ? | -23% | ?
SMILES | PI5P4K alpha inh | PLK1 PBD inh | G9a inh | BAZ2B inh | HP1b binding inh | JMJD2A Tudor inh
COc1ccccc1NC(=O)CCN1C(=O)c2ccccc2C1=O | -5 | -17% | 79µM* | 3% | 24% | 1%
COc1ccc(S(=O)(=O)N2CCN(CC(=O)Nc3c(C)n[nH]c3C)CC2)cc1OC | 6 | 9% | . | . | ? | 0.89µM*
O=C(Cn1nc(C(F)F)cc1C(F)F)NNC(=S)Nc1ccc([N+](=O)[O-])cc1 | 3 | -15% | 20µM* | -30% | -14% | ?
COC(=O)c1ccccc1NC(=O)CCn1c(=O)oc2ccccc21 | -2 | 2% | 5% | 4% | 27% | -8%
O=[N+]([O-])c1cccc(/C=N/Nc2ccccn2)c1 | -2 | -7% | -7% | -16% | 21% | -17%
CCn1c(CSc2n[nH]c(N)n2)nc2cc(C(=O)O)ccc21 | -11 | -14% | 40µM* | ? | 47% | ?
CCSc1nc2ccccc2n1CCC(=O)O | 3 | 0% | ? | 6% | 13% | -12%
COc1cccc(N2CC(C(=O)Nc3nnc(SCC(=O)NCC4CCCO4)s3)CC2=O)c1 (stereo not drawn) | -25 | -24% | 16%[12.7 µM] | -9% | 32% | -8%
CCn1c(SCC(=O)c2ccc(Br)cc2)nnc1C(C)NC(=O)Cc1ccc(OC)cc1 (stereo not drawn) | . | -9% | 7% | 5% | 1% | -1%
N#C/C(=C\C1=C(N2CCOCC2)C(=C\c2ccc(Cl)cc2)/CC1)C(=O)Nc1ccccc1F | -4 | -2% | 10µM* | 25µM* | ? | -31%
COCCCn1cc(CN2CC(N3CCN(C4CCN(C)CC4)CC3)CS2(=O)=O)nn1 (stereo not drawn) | 1 | -3% | . | . | . | .
COc1cccc2c1C(=N)c1c(O)c3c(c(O)c1C2=O)CC(O)(C(C)=O)CC3OC1CC(N)C(O)C(C)O1 (stereo not drawn) | 3 | -11% | . | . | ? | 40µM*
CCCN(CC(=O)Nc1ccc(F)c(F)c1F)C(=O)Cc1ccc(OC)c(S(=O)(=O)N2CCOCC2)c1 | -5 | -7% | . | . | 64% | -5%
CCN(C(=O)CSc1nncn1-c1ccccc1)C1CCS(=O)(=O)C1 (stereo not drawn) | -1 | -4% | 10% | -5% | 14% | -19%
O=C1c2cccc(Sc3ccccc3)c2C(=O)c2c(Sc3ccccc3)cccc21 | 6 | -8% | 1µM* | 16µM* | 7.9µM* | 3.2µM*
CCOC(=O)c1c(C)[nH]c(C2=NNC(=Nc3ccccc3OC)SC2)c1C | 5 | 2% | ? | ? | ? | 50µM*
Cn1c(=O)c2cc(S(=O)(=O)NC(C(=O)Nc3cccnc3)c3ccccc3)ccc2n(C)c1=O (stereo not drawn) | -16 | ? | 8.9µM* | 8% | 43% | -12%
Cc1cc(=O)[nH]c(SCc2cn3ccccc3n2)n1 | -1 | -19% | 50µM* | -18% | 32% | -7%
Nn1c(SCC(=O)Nc2nccs2)nnc1C1CC1 | -2 | ? | 40µM* | -22% | 35% | -1%
COc1ccccc1NC(=O)CCS(=O)(=O)c1cc2c3c(c1)CCN3C(=O)CC2 | . | . | 20µM* | -2% | 11% | ?
